41 compounds from the antibiotic and cytotoxicity screens of Wong et al. (2023) can be followed below.

In all, about 39,000 compounds went through this assay and about 1,500 (3.8%) were called active. This excerpt belongs to a sample that is enriched for actives.

The assay has as its system HSkMC (human skeletal muscle cells). Nature of the assay: cytotoxicity call (relative viability < 0.9). The following applies: 10 µM.
As to `C[C@@H]1CN([C@H](C)CO)C(=O)c2cccc(NC(=O)Nc3ccc(C(F)(F)F)cc3)c2O[C@H]1CN(C)C(=O)NC1CCCCC1`, the cytotoxicity call is “inactive”.

As to `COc1ccc(S(=O)(=O)Nc2ccc3c(c2)CC(=O)N([C@@H](C)CO)C[C@@H](C)[C@@H](CN(C)Cc2ccncc2)O3)cc1`, the cytotoxicity call was “inactive”. `COc1ccc(S(=O)(=O)N(C)C[C@@H]2Oc3c(NC(=O)Nc4cccc5ccccc45)cccc3C(=O)N([C@@H](C)CO)C[C@H]2C)c(OC)c1`: the cytotoxicity call was “active”.

Regarding `CC(C)[Si](C#C[Si](C(C)C)(C(C)C)C(C)C)(O[C@H](C)c1cn([C@H](C)c2ccccc2)nn1)C(C)C`, the cytotoxicity call was “inactive”. With `C[C@H]1CCCCO[C@@H](CN(C)C(=O)Nc2ccc3c(c2)OCO3)[C@@H](C)CN([C@@H](C)CO)C(=O)c2cc(NS(=O)(=O)c3cccs3)ccc2O1`, the cytotoxicity call is “inactive”. Under `C[C@H]1CN([C@@H](C)CO)C(=O)c2cc(NC(=O)Nc3ccc(C(F)(F)F)cc3)ccc2O[C@@H]1CN(C)Cc1ccccc1` stands “inactive”; under `COc1ccc(NC(=O)Nc2ccc3c(c2)C(=O)N([C@@H](C)CO)C[C@H](C)[C@@H](CN(C)C(=O)Nc2ccc(C(F)(F)F)cc2)OCCCC[C@H](C)O3)cc1`, “inactive”.

Turning to `Nc1ccccc1S(N)(=O)=O`, the cytotoxicity call was “inactive”. For `C[C@@H]1CN([C@H](C)CO)C(=O)c2cccc(NC(=O)Nc3ccc(C(F)(F)F)cc3)c2O[C@@H]1CN(C)C(=O)Nc1ccc2c(c1)OCO2`, the cytotoxicity call is “inactive”. Regarding `C=CCN1C(=O)[C@]2(O[C@H](CCO)[C@@H]([Si](C)(C)c3ccc(OC)cc3)[C@@H]2C)c2cc(N(C=O)c3ccccc3)ccc21`, the cytotoxicity call is “active”. With `COc1ccc(S(=O)(=O)Nc2ccc3c(c2)CC(=O)N([C@@H](C)CO)C[C@@H](C)[C@H](CN(C)S(C)(=O)=O)O3)cc1`, the cytotoxicity call is “inactive”.

`C[C@@H]1CN([C@@H](C)CO)C(=O)c2c(c3ccccc3n2C)-c2ccccc2CO[C@H]1CN(C)C(=O)Nc1cccc(Cl)c1Cl`: the cytotoxicity call was “inactive”. As for `CN(C)CCCCCCNC(=O)[C@@H]1C[C@@H]2C(=O)NCC(=O)N2[C@@H]1c1cccc(OCCO)c1`, the cytotoxicity call is “inactive”.

Take `C[C@H](CO)N1C[C@H](C)[C@H](CN(C)Cc2cccc(C(F)(F)F)c2)Oc2ncc(-c3cccc(C(F)(F)F)c3)cc2C1=O`: the cytotoxicity call was “active”. Take `C[C@H](CO)N1C[C@H](C)[C@H](CN(C)Cc2ccc3c(c2)OCO3)Oc2c(NC(=O)Nc3ccc(C(F)(F)F)cc3)cccc2C1=O`: the cytotoxicity call was “inactive”. Take `C[C@@H]1CN([C@H](C)CO)C(=O)c2cc(NC(=O)Nc3ccc(C(F)(F)F)cc3)ccc2O[C@@H]1CN(C)C(=O)NC1CCCCC1`: the cytotoxicity call was “active”. As for `C[C@@H]1CN([C@@H](C)CO)C(=O)Cc2cc(NC(=O)Nc3ccc(F)cc3)ccc2O[C@H]1CN(C)Cc1ccc(-c2ccccc2)cc1`, the cytotoxicity call was “inactive”. `C[C@@H]1CCCCO[C@H](CN(C)Cc2ccc(Cl)c(Cl)c2)[C@H](C)CN([C@@H](C)CO)C(=O)c2cc(NS(=O)(=O)c3ccccc3)ccc2O1`: the cytotoxicity call is “active”.

`C[C@H](CO)N1C[C@H](C)[C@H](CN(C)Cc2ccccc2)Oc2ncc(-c3cccc(C(F)(F)F)c3)cc2C1=O`: the cytotoxicity call is “inactive”.

In the case of `COc1ccc(S(=O)(=O)Nc2ccc3c(c2)C(=O)N([C@H](C)CO)C[C@@H](C)[C@H](CN(C)Cc2ccc(Cl)c(Cl)c2)OCCCC[C@@H](C)O3)cc1`, the cytotoxicity call is “inactive”.

Turning to `Cc1ccc(-c2ccc3c(c2)O[C@H](CN(C)C(=O)Nc2ccc(C(F)(F)F)cc2)[C@H](C)CN([C@H](C)CO)S3(=O)=O)cc1`, the cytotoxicity call was “inactive”. As to `COc1ccc(S(=O)(=O)Nc2ccc3c(c2)C(=O)N([C@@H](C)CO)C[C@H](C)[C@@H](CN(C)C(=O)Nc2ccc(F)cc2)OCCCC[C@H](C)O3)cc1`, the cytotoxicity call was “inactive”. On to `C[C@@H]1CN([C@@H](C)CO)C(=O)Cc2cc(NC(=O)Nc3ccc(C(F)(F)F)cc3)ccc2O[C@@H]1CN(C)Cc1ccccc1`, for which the cytotoxicity call is “active”.

For the compound `C[C@@H]1CN([C@@H](C)CO)C(=O)c2cc(NC(=O)CCCCCC(=O)Nc3ccccc3N)ccc2O[C@H]1CN(C)C(=O)Nc1ccc(F)cc1`, the cytotoxicity call is “inactive”. With `C[C@H]1CN([C@@H](C)CO)C(=O)Cc2cc(NC(=O)c3ccncc3)ccc2O[C@H]1CN(C)C(=O)NC1CCCCC1`, the cytotoxicity call was “inactive”.

Turning to `C[C@@H]1CN([C@H](C)CO)C(=O)c2cc(NC(=O)Nc3ccc(C(F)(F)F)cc3)ccc2O[C@@H]1CN(C)Cc1ccc(-c2ccccc2)cc1`, the cytotoxicity call is “active”. Under `O=C(C[C@H]1C[C@H]2c3cc(NS(=O)(=O)c4ccccc4)ccc3O[C@H]2[C@H](CO)O1)NCC(F)(F)F` stands “inactive”; under `CC(C)NC(=O)N(C)C[C@@H]1Oc2ccc(NS(=O)(=O)c3cn(C)cn3)cc2C(=O)N([C@H](C)CO)C[C@@H]1C`, “inactive”. Regarding `O=C(CN1CCOCC1)NCC[C@@H]1CC[C@H](NC(=O)c2ccc3c(c2)OCO3)[C@@H](CO)O1`, the cytotoxicity call was “inactive”. The result for `C[C@H]1CN([C@@H](C)CO)C(=O)Cc2cc(NC(=O)Nc3cccc4ccccc34)ccc2O[C@@H]1CN(C)C(=O)Nc1ccccc1` reads “inactive”. Take `COc1ccc(S(=O)(=O)N(C)C[C@H]2Oc3c(NC(=O)c4cc(C)nn4C)cccc3C(=O)N([C@H](C)CO)C[C@@H]2C)cc1`: the cytotoxicity call is “inactive”. Turning to `COc1ccc(S(=O)(=O)Nc2ccc3c(c2)C(=O)N([C@H](C)CO)C[C@H](C)[C@@H](CN(C)Cc2ccc(Cl)c(Cl)c2)O3)cc1`, the cytotoxicity call was “inactive”. Regarding `C[C@@H]1CCCCO[C@H](CN(C)C(=O)Nc2cccc3ccccc23)[C@H](C)CN([C@@H](C)CO)C(=O)c2cc(NS(=O)(=O)c3ccc(F)cc3)ccc2O1`, the cytotoxicity call is “inactive”. Under `Cc1noc(C)c1NC(=O)Nc1ccc2c(c1)C(=O)N([C@H](C)CO)C[C@@H](C)[C@@H](CN(C)S(=O)(=O)c1c(C)noc1C)O2` stands “inactive”; under `C[C@H](CO)N1C[C@H](C)[C@@H](CN(C)Cc2ccc(Cl)c(Cl)c2)Oc2ccc(NC(=O)Nc3ccc(F)cc3)cc2CC1=O`, “active”; under `C[C@H]1CN([C@@H](C)CO)C(=O)Cc2cc(NC(=O)Nc3ccccc3)ccc2O[C@H]1CN(C)Cc1ccc(-c2ccccc2)cc1`, “inactive”. Under `Cc1noc(C)c1NC(=O)Nc1ccc2c(c1)C(=O)N([C@H](C)CO)C[C@@H](C)[C@H](CN(C)Cc1ccc(C(=O)O)cc1)OCCCC[C@@H](C)O2` stands “inactive”. As to `C[C@@H]1CCCCO[C@H](CN(C)Cc2ccc(C(F)(F)F)cc2)[C@H](C)CN([C@H](C)CO)C(=O)c2cc(NC(=O)Nc3ccccc3)ccc2O1`, the cytotoxicity call was “active”.

On to `CC(C)(C)OC(=O)N1CC[C@H](c2cn(-c3ccc(C(F)(F)F)cc3)nn2)[C@@H]1C(=O)Nc1cccc2cccnc12`, for which the cytotoxicity call is “inactive”. Turning to `C[C@@H]1CCCCO[C@H](CN(C)Cc2ccc(Cl)c(Cl)c2)[C@@H](C)CN([C@@H](C)CO)C(=O)c2cc(NS(=O)(=O)c3cn(C)cn3)ccc2O1`, the cytotoxicity call is “inactive”. Turning to `O=C(CCCCCCC(=O)Nc1ccc([C@H]2O[C@@H](COc3ccccc3)C[C@H](c3ccccc3)O2)cc1)NO`, the cytotoxicity call is “inactive”.
